The entries come from a sample that favours hits as a whole.
TTR transcr act: TTR transcription activators in neuroblastoma reporter cells, primary screen, cell-based, luminescence, SH-SY5Y, TTR promoter Gaussia luciferase; activation, % at 16.7 µM; actives 1.3% (n = 92,000); 100% = recombinant luciferase protein wells;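 active = activation above the mean of all tested compounds plus 3 SD, cut at about 9.5% in these data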;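 note: cells exposed to compounds for one day before reading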
HuH7 TTR inh: TTR promoter reporter inhibitors in hepatoma cells, counter-screen for TTR transcription activator project, cell-based, luminescence, HuH7 hepatoma | inhibition, % at 16.7 µM | actives 4% (n = 1,100) | shares compounds with TTR transcr act | HuH7 TTR promoter-Gaussia luciferase reporter;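 active = average inhibition above the solvent-only control wells' mean plus 3 SD, cut at about 15% in these data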;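 note: inhibitors lower well luminescence so higher value means more inhibition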
TTR up confirm: TTR transcription activators, retest, confirmation, cell-based, luminescence, SH-SY5Y, triplicate; shares compounds with TTR transcr act; SHSY5Y TTR promoter Gaussia luciferase; 100% = purified Lucia enzyme wells, no cells; activation, % at 16.7 µM; 1,100 tested, under 10 active; AID 1117280, 2014;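 active = mean activation above a set limit taken from the earlier primary screen, cut at about 11% in these data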
Of the large screens only hits and unclear results are named; the others gave an inactive call (follow-up assays come after a bar, where shown).

CCn1cc(Br)c(C(=O)NN)n1	TTR transcr act 16 | HuH7 TTR inh inactive | TTR up confirm inactive
CCN(CC)C(=O)O[C@H]1CC[C@@]23CCCN2C(=O)CCC[C@H]3[C@H]1C	none
CSc1ccc(S(=O)(=O)N2CCC(C(=O)NC3CC3)CC2)cc1	TTR transcr act 17.8 | HuH7 TTR inh inactive | TTR up confirm inactive
CN(Cc1ccccc1)C1CCN(Cc2ccccc2[N+](=O)[O-])CC1	none
O=C(Nc1ccc(F)cc1)C1CCN(C(=O)NCc2ccccc2)CC1	none
COc1ccc(NC2=Nc3cccc4cccc2c34)cc1	TTR transcr act 15 | HuH7 TTR inh inactive | TTR up confirm inactive
COC(=O)c1cnn(-c2ccc(F)cc2F)c1/C=N/NC(=S)Nc1ccccc1	none
C[C@H]1C2CC(OC(=O)NCc3ccccc3)C(C2)[C@H]2CCCCN21 (some centres undefined)	none
Cc1ccc2c(c1)nnn2C1CCN(CC(=O)N(c2ccccc2)c2ccccc2)CC1	none
COc1ccc(CNC(=S)N/N=C/c2ccncc2)cc1	none
O=C(NCC(c1ccccc1)c1ccccc1)[C@H](Cc1c[nH]c2ccccc12)NC1(C(=O)NC2CCCCC2)CCC1	none
COc1ccc2c(c1)N=C(c1[nH]c3ccccc3c1CCN1C(=O)c3ccccc3C1=O)[C@]2(O)CCN1C(=O)c2ccccc2C1=O	none
COc1ccc(S(=O)(=O)NC(N)=NCCc2ccc(OC)c(OC)c2)cc1C	TTR transcr act 12 | HuH7 TTR inh inactive | TTR up confirm inactive
CCCCN(C(=O)c1cccc(S(=O)(=O)N2CCN(Cc3ccccc3)CC2)c1)c1ccccc1	TTR transcr act 27 | HuH7 TTR inh inactive | TTR up confirm inactive
C[C@@H]1COc2cc(N3CCSCC3)ccc2S(=O)(=O)N1C	none
Cn1cccc1CC(=O)N/N=C/C=C/c1ccccc1	none
CCOCCCNC(=O)C(NC(=O)c1ccc(NC(C)=O)cc1)c1ccc(OC)cc1 (centres undefined)	none
Cc1cc(C)c(C(=O)Nc2ccc(Br)c(C(F)(F)F)c2)c(C)c1	none
CC1(C)CC(=O)C2=C(C1)N=C1SCCC(=O)N1C2c1cccc([N+](=O)[O-])c1 (centres undefined)	none
COc1ccc(-c2cc(C(=O)c3c(N)n(C)c(=O)n(C)c3=O)c3ccccc3n2)cc1OC	none
COc1ccc(Nc2nc(Cl)nc(Nc3ccc(OC)cc3)n2)cc1	none
COC(=O)Cn1c(=O)c(C)nc2ccccc21	none
Cc1ccc(CCNC(=O)CN(C)S(=O)(=O)c2ccc3c(c2)c(=O)n(C)c(=O)n3C)cc1	none
O=C(OCC#CCSc1nnc(-c2cccc3ccccc23)o1)c1cc(F)c(F)c(F)c1	none
COc1ccc(CN2C(=O)COc3ccccc3C2c2nnnn2C2CCCCC2)cc1 (centres undefined)	none
Cc1c2ccccc2nc2ccccc12	none
Cc1ccc(OCc2nnc(SCC(=O)O)n2-c2ccccc2)cc1	none
Cc1ccnn1CC(=O)N/N=C/c1cccs1	none
NC1=NC[C@H](c2ccccc2)N1CC1CCCCC1	TTR transcr act 15.0 | HuH7 TTR inh inactive | TTR up confirm inactive
C[C@@H]1CCN(C2CC2)S(=O)(=O)c2ccc(N3CC[C@@H](N(C)C)C3)cc2O1	none
CO[C@H]([C@H](C)/C=C/N(C)C=O)[C@@H](C)C(=O)CC[C@H](C)[C@H](O)[C@H](C)[C@H]1OC(=O)/C=C/C(C)=C/C[C@H](O)C[C@@H]2C=CC[C@@H](C[C@H](OC)[C@@H](C)[C@@H](OC)C[C@@H](OC)[C@@H]1C)O2	none
Cc1cccc(NC(=O)N2C3CCCC2CC(NC(=O)C(C)(C)C)C3)c1 (centres undefined)	none
CCn1c(=O)cc(OCC(=O)NCC2CCCO2)c2ccccc21 (centres undefined)	none
CN1CCC(N2CCN(C3CN(Cc4ccc(F)cc4)S(=O)(=O)C3)CC2)CC1 (centres undefined)	TTR transcr act 12 | HuH7 TTR inh inactive | TTR up confirm inactive
C[C@H]1[C@@H](NCc2cccs2)CC[C@@]23CCCN2C(=O)CCC[C@@H]13	none
Cc1cccc(C)c1Oc1nc(-c2ccccc2)ncc1S(=O)(=O)c1ccccc1	TTR transcr act 27 | HuH7 TTR inh inactive | TTR up confirm inactive
CCC(C)NC(=O)Cn1c(=O)sc2ccccc21 (centres undefined)	none
CC(=O)c1ccc(CC2SC(N)=NC2=O)cc1 (centres undefined)	none
N#Cc1ccc(NC(=O)OC2CC3CC2[C@H]2CCCCN2C3)cc1 (some centres undefined)	none
COc1nc(-c2ccccc2)ncc1S(=O)(=O)c1ccccc1	none
CCOC(=O)Cn1nc(-c2ccccc2)ccc1=O	none
O=C(Nc1cc(Cl)ccc1N1CCOCC1)c1cccnc1Cl	none
COc1ccccc1N1CCN(C(=O)C(Sc2ccccc2)c2ccccc2)CC1 (centres undefined)	none
O=C1CC(N2CCSCC2)C(=O)N1CCc1ccccc1 (centres undefined)	none
CC(=O)c1ccc(NC(=O)NNS(=O)(=O)c2ccc(F)cc2)cc1	none
CC[C@@]1(c2ccc(C)cc2)C(=O)N(C(=O)OC(C)C)N1C(=O)OC(C)C	none
CCOC(=O)c1c(C)n(C)c2ccc(OCC(O)CN3CCCCCC3)cc12 (centres undefined)	none
C=CCN1C(=O)[C@H](CC(=O)NCCCC)[C@@]2(C(=O)OCC)CCCC=C12	none
Cn1nnnc1SC1CC(=O)N(c2ccccc2)C1=O (centres undefined)	none
O=C(NCc1ccc2c(c1)OCO2)C1CCN(S(=O)(=O)N2CCCCC2)CC1	none
COC(=O)[C@]12C[C@H](CC(=O)NCc3cccc(C(F)(F)F)c3)C(=O)N(Cc3ccc(Cl)cc3Cl)C1=C[C@H](C(C)C)O[C@@H]2C1CC1	none
CC(C)[C@H](NC(=O)c1ccco1)C(=O)OCC(=O)Nc1cccc(F)c1	none
CC(=O)C1CCC2C3CCC4CC(=O)CCC4(C)C3C(O)CC12C (centres undefined)	TTR transcr act 10 | HuH7 TTR inh inactive | TTR up confirm inactive
Cc1nc(-c2ccc(F)cc2)c(CC(=O)N(C)CC(=O)Nc2ccc(Cl)c(C(F)(F)F)c2)s1	none
COc1cc(/C=C2\SC(=Nc3ccc(Cl)c(C(=O)O)c3)NC2=O)c(Br)c(Br)c1O	none
CCOC(=O)c1cn(Cc2ccccc2)nn1	none
Cc1ccc2c(c1)nnn2C1CCN(C(=O)NCc2ccccc2)CC1	TTR transcr act 9.7 | HuH7 TTR inh inactive | TTR up confirm inactive
CCC[C@H]1[C@@H](OC(=O)NC2CCC2)CC[C@@]23CCCN2C(=O)CCC[C@@H]13	none
CN=C1S/C(=C/c2cc(C)n(-c3ccc(Cl)cc3F)c2C)C(=O)N1C	none
COC(=O)[C@@]12CCCCC3=C1N(CCC3)C(=O)[C@H]2CC(=O)NCc1cccc(C(F)(F)F)c1	none
CCCCSc1cc(=O)n(-c2ccccc2)nc1C(=O)OCC	TTR transcr act 10 | HuH7 TTR inh inactive | TTR up confirm inactive
O=S1(=O)c2ccc(N3CCC[C@H]3CO)cc2O[C@H]2CCN1C2	none
CC(=O)c1c(C)nc(C)nc1NC(=O)Cc1ccccc1	none
COc1ccccc1NS(=O)(=O)c1cc(NC(=O)CCNC(C)=O)ccc1C	none
COc1ccc(CC(=O)NC(C)c2ccc(S(N)(=O)=O)cc2)cc1S(=O)(=O)N1CCOCC1 (centres undefined)	none
O=C(CC1CC2CCC1C2)NCc1cccs1 (centres undefined)	TTR transcr act 17.9 | HuH7 TTR inh inactive | TTR up confirm inactive
